Pf growth 48h: Primary qHTS for delayed death inhibitors of the malarial parasite plastid, 48 hour incubation. P. falciparum luciferase growth in erythrocytes, 48 h. Potency, µM (titrated, usually from 28.7 µM), most hits filed as inhibitors. 310,000 compounds, 5.9% hits
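A one-generation exposure of luciferase-tagged malaria parasites in RPMI 1640/Albumax erythrocyte culture, 37 C and 5% CO2. Inhibition is inferred from decreased luminescence after adding detection reagent.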
CHX counter: Cycloheximide Counterscreen for Small Molecule Inhibitors of Shiga Toxin | cell reporter, cycloheximide protein synthesis inhibition counterscreen | max response, % | 300,000 compounds, 12% hits | AID 2314, 2010; in the data active means max response mostly above about 13%, no sharp cut-off; inactive means mostly below about 14%; further: read at 38.3 µM for the half of the compounds with a filed dose
LASV entry inh: qHTS for Inhibitors of binding or entry into cells for Lassa Virus; Lassa virus pseudotype entry inhibition, cell reporter; 300,000 compounds, 1.2% hits; AID 540256, 2011; Potency, µM (series often up to 37.9 µM), usual class: inhibitors; calls by dose curve; tested in HEK293 cells; further: nearly all actives have a fitted effect of over 50% in size
Shiga toxin inh: A qHTS for Small Molecule Inhibitors of Shiga Toxin; AID 2315, 2010; 290,000 compounds, 9.2% hits; inhibition, % at 38.7 µM; Vero cells, Shiga toxin protein synthesis inhibition reporter; in the data active means inhibition mostly above about 28%, no sharp cut-off; inactive means mostly below about 43%
Pf growth 96h: Primary qHTS for delayed death inhibitors of the malarial parasite plastid, 96 hour incubation | AID 504834, 2011 | P. falciparum luciferase reporter growth, 96 h | 320,000 compounds, 6.9% hits | Potency, µM (titrated, usually from 28.7 µM), hits mostly inhibitors
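Plates of compound plus infected erythrocytes (2% hematocrit, 0.05% parasitemia final) incubate 96 hours, 37 C, 5% CO2. Detection reagent added; reduced luminescence from the parasites' luciferase reporter flags inhibition.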
Marburg entry inh: qHTS for inhibitors of binding or entry into cells for Marburg Virus; Marburg virus pseudotyped entry inhibition, cell reporter; Potency, µM (top dose mostly 37.8 µM), hits mostly inhibitors; 300,000 compounds, 1.8% hits; AID 540276, 2011; calls by dose curve; tested in HEK293 cells
Of the large screens only hits and unclear results are named; the others gave an inactive call. In the library only some 19% were active in any assay of this set; here they are far more common. Unless noted, the call rests on the fitted dose curve; in most records, active means well fitted inhibition curve with a large enough effect; inconclusive means small, poorly fitted or top-dose-only effect, or another doubt; inactive means no such curve, though single readings can be large or run the other way.

C=CCN1C(=O)S/C(=C/c2ccc(Sc3nc4ccccc4[nH]3)o2)C1=O	LASV entry inh 20µM, Marburg entry inh inconclusive
O[C@H]1C2CCC1C(N1CCCCC1)CC2 (some centres not stated)	none
O=C(CSc1nnc2ccc(-c3ccc(F)cc3)nn12)NCC1CCCO1 (configuration not stated)	Pf growth 48h inconclusive, LASV entry inh inconclusive (no result: CHX counter, Shiga toxin inh)
CC(=O)Nc1ccc(CCNC(=O)c2ccc3ccccc3c2O)cc1	LASV entry inh 1µM, Marburg entry inh inconclusive (no result: Pf growth 48h, CHX counter, Shiga toxin inh, Pf growth 96h)
O=C(Nc1ccon1)C(Sc1ccccc1)c1ccccc1 (configuration not stated)	none
Cc1ccc(C)c(C(=O)COC(=O)c2cccc(N3C(=O)c4c(C)nc5ccccc5c4C3=O)c2)c1	CHX counter 45.6, LASV entry inh inconclusive, Shiga toxin inh 94.0, Marburg entry inh inconclusive
N#C/C(=C\c1ccc(-c2ccccc2[N+](=O)[O-])o1)C(=O)Nc1nc(-c2cccs2)cs1	LASV entry inh inconclusive, Marburg entry inh inconclusive
COCCNC(=O)CCCCCNS(=O)(=O)c1ccc(C)cc1	none
Clc1ccc2c(N3CCCC3)ccnc2c1	Pf growth 48h 3.7µM (no result: Pf growth 96h)
CCOC(=O)c1sc(NC(=O)CSc2nnnn2-c2ccccc2)nc1C	LASV entry inh inconclusive
CC1=C(C(=O)OCc2ccccc2)C(c2ccc3ccccc3c2)NC(=O)N1CCCCCC(=O)O (configuration not stated)	Pf growth 48h inconclusive, Pf growth 96h 10.4µM
CCNC(=O)/C(C#N)=C/c1c(N2CCCCCC2)nc2c(C)cccn2c1=O	Pf growth 48h inconclusive, LASV entry inh 8.91µM, Pf growth 96h 13.1µM, Marburg entry inh inconclusive
COc1ccccc1CNC(=O)C(=O)NCC1CCCN1S(=O)(=O)c1cccs1 (configuration not stated)	Pf growth 48h 12µM (no result: CHX counter, Shiga toxin inh)
COc1ccc(NC(=O)c2cc(-c3ccccn3)nc3ccccc23)cc1S(=O)(=O)N(C)C	Pf growth 48h inconclusive, LASV entry inh inconclusive, Marburg entry inh 15.8µM (no result: CHX counter, Shiga toxin inh)
O=C(N/N=C/c1cccnc1)c1ccc(NC(=O)c2ccc(Cl)cc2)cc1	Pf growth 48h inconclusive
O=C(Nc1ccc(F)cc1)c1cc(S(=O)(=O)Nc2ccc(F)cc2)cs1	LASV entry inh inconclusive, Pf growth 96h 11.7µM
COc1ccccc1NCC(=O)c1ccc(C)c(C)c1	CHX counter 16 (no result: Shiga toxin inh)
CC(=O)OC[C@H]1O[C@@H](n2ccc(=O)[nH]c2=S)C(OC(C)=O)C1OC(C)=O (some centres not stated)	none
Cc1cc(C)cc(NC(=O)C2CCCN(c3ncccn3)C2)c1 (configuration not stated)	CHX counter 11, Pf growth 96h inconclusive
COc1ccc(/C=N/N2CCOCC2)cc1COc1ccc(F)cc1	Pf growth 48h inconclusive, CHX counter 35.0
O=C(Nc1cnccn1)Nc1ccccc1Cl	none
CC(NS(=O)(=O)c1ccc(Br)cc1)C(=O)NC1CCCCCC1 (configuration not stated)	Pf growth 96h inconclusive
COc1ccc(NC(C)=O)cc1NC(=O)c1ccc(C#N)cc1	none (no result: LASV entry inh, Marburg entry inh)
Cc1ccc(NC(=O)C2CCCN(c3ncccn3)C2)cc1F (configuration not stated)	CHX counter 23
CC(C)c1ccc(NC(=O)c2n[nH]c(=O)c3ccccc23)cc1	CHX counter 45.1, Shiga toxin inh 44.4, Pf growth 96h 8.28µM, Marburg entry inh inconclusive
O=C(Cc1ccc(Cl)cc1)NCCCn1ccnc1	Pf growth 48h inconclusive, Pf growth 96h inconclusive
Cc1nc2c(-c3ccccc3)c(C)nn2c(C)c1CCC(=O)NC(C)CCc1ccco1 (configuration not stated)	Pf growth 96h 10.4µM (no result: Pf growth 48h, LASV entry inh)
Cc1cc(Nc2ccc3c(c2)OCCO3)c2ccccc2n1	Pf growth 48h inconclusive, Pf growth 96h inconclusive, Marburg entry inh inconclusive
O=C1C=C(c2ccccc2)C[C@H](c2cccs2)[C@H]1n1cnc([N+](=O)[O-])c1	Pf growth 48h 13.1µM, LASV entry inh inconclusive, Pf growth 96h inconclusive, Marburg entry inh inconclusive
CC(=O)Nc1ccc2c(CSc3nnc(-c4cccnc4)n3-c3ccc(C)cc3C)cc(=O)oc2c1	Pf growth 48h inconclusive, LASV entry inh inconclusive, Pf growth 96h 7.38µM
COc1cccc(-n2c(C)nc3ccccc3c2=O)c1	LASV entry inh inconclusive (no result: Pf growth 96h)
O=C(CSc1nccn(-c2ccc3c(c2)OCCO3)c1=O)Nc1ccccc1	LASV entry inh inconclusive (no result: CHX counter, Shiga toxin inh)
Cc1nn(C)cc1C1C2=C(CC(C)(C)CC2=O)N(c2ccccc2)C2=C1C(=O)CC(C)(C)C2	Pf growth 96h 3.7µM (no result: Pf growth 48h)
CCOC(=O)C(C)n1cnc2sc3c(c2c1=O)CCC3 (configuration not stated)	Pf growth 96h inconclusive
Cc1ccc(NC(=O)c2cc(N3C(=O)C4CC=CCC4C3=O)ccc2N2CCCCC2)cc1 (configuration not stated)	LASV entry inh inconclusive, Pf growth 96h 15µM, Marburg entry inh inconclusive
CCOc1ccc(Nc2cc(C)nc3c(C)cccc23)cc1	Pf growth 48h inconclusive, Marburg entry inh 0.89µM
CCOc1cc(CN2CCCC(N3CCN(c4ccc(F)cc4)CC3)C2)ccc1OC (configuration not stated)	Pf growth 48h 1µM (no result: LASV entry inh, Marburg entry inh)
O=C(Nc1ccc(F)cc1F)N1CCCN(c2ccc(C(F)(F)F)cn2)CC1	Marburg entry inh inconclusive
CN(C)S(=O)(=O)c1ccc(C(=O)N2CCN(C(=O)C3CCCO3)CC2)cc1 (configuration not stated)	Marburg entry inh inconclusive (no result: CHX counter, Shiga toxin inh)
Cc1cccc(NS(=O)(=O)c2ccc(C)c(C(=O)N3CCN(C(=O)c4ccco4)CC3)c2)c1	LASV entry inh inconclusive (no result: Pf growth 48h, CHX counter, Shiga toxin inh, Pf growth 96h)
Cc1c(Cl)cccc1NCC(=O)NN=C1CCCC1	none
CC1=C(C(=O)OCc2ccccc2)C(c2ccccc2Cl)NC(=O)N1CCCCCC(=O)O (configuration not stated)	none (no result: LASV entry inh, Marburg entry inh)
CCCSc1nc(NCc2ccco2)c2c3c(sc2n1)COC(C)(C)C3	Pf growth 48h inconclusive, Shiga toxin inh 46.4, Pf growth 96h inconclusive
COc1ccccc1C/C(N)=N/OC(=O)c1ccc2c(c1)OCO2	Pf growth 48h inconclusive, CHX counter 44.3, Shiga toxin inh 104.5 (no result: LASV entry inh, Marburg entry inh)
Cc1ccc2nc(C)cc(Nc3ccc4c(c3)OCCO4)c2c1	CHX counter 60.2, LASV entry inh inconclusive, Shiga toxin inh 37.5, Marburg entry inh inconclusive (no result: Pf growth 48h)
CC(C)NC(=S)Nc1ccc(Oc2ccccc2)cc1	Shiga toxin inh 29
COc1ccc(NC(=O)C2CCN(C(=O)Cc3ccccc3)CC2)cc1OC	none
Cc1noc(NS(=O)(=O)c2ccc(NC(=O)c3cc(S(=O)(=O)Nc4ccc(F)cc4)ccc3Cl)cc2)c1C	none (no result: Pf growth 48h, CHX counter, Shiga toxin inh, Pf growth 96h)
O=C(CCCNS(=O)(=O)c1ccc(F)cc1)Nc1ccc(F)cc1	none
CCCn1c(SCC(=O)Nc2ccc(NC(C)=O)cc2)nc2c1c(=O)n(C)c(=O)n2C	none
CCCOc1ccc(CNC(=O)Cn2ncc3ccccc32)cc1	CHX counter 34.0, Shiga toxin inh 58.5 (no result: LASV entry inh, Marburg entry inh)
COc1ccc(/C=C2\CCc3ccccc3C2=O)cc1Cn1nc(C)cc1C	CHX counter 21, LASV entry inh inconclusive, Marburg entry inh inconclusive (no result: Pf growth 48h)
CCCc1c(C)nc(N2CCN(c3cccc(OC)c3)CC2)[nH]c1=O	Marburg entry inh inconclusive

Assay outcomes (PubChem BioAssay)
